This is part of a sample that, as a whole, favours compounds with a hit. Of some 79,000 tested, about 15% had one in any assay. Activity calls are given as the source filed them. Cut-off read from the data, not from the text of the source: active = growth inhibition above about 70%; inactive = the rest.
Legend:
[1] = NCI Yeast Anticancer Drug Screen. Data for the rad52 strain (AID 147);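 note: 0% = growth of vehicle-treated control cultures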; details: S. cerevisiae rad52 mutant growth inhibition, active compounds read high
In short: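 DNA repair-defective yeast; compound exposure; growth scored against vehicle controls.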

[2] = NCI Yeast Anticancer Drug Screen. Data for the wt1 strain (AID 149);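 note: 0% = growth of vehicle-treated wt1 cultures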; details: S. cerevisiae wt1 strain (SPY 50644) growth inhibition, active compounds read high
In short: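 Yeast wt1 strain exposed to compounds; growth inhibition measured relative to vehicle-treated controls.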

[3] = NCI Yeast Anticancer Drug Screen. Data for the rad50EPP+ strain (AID 151);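 note: 0% = growth of vehicle-treated control cultures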; details: S. cerevisiae rad50 mutant strain, active compounds read high
In short: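 rad50EPP+ yeast treated with test compounds. Readout: growth vs vehicle control.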

[4] = NCI Yeast Anticancer Drug Screen. Data for the mgt1 strain (AID 153); details: S. cerevisiae mgt1 mutant growth inhibition, active compounds read high
In short: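 Growth inhibition relative to vehicle controls was scored for the mgt1 yeast strain after compound exposure.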

[5] = NCI Yeast Anticancer Drug Screen. Data for the rad50 strain (AID 155);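 note: 0% = growth of vehicle-only cultures of the same strain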; details: S. cerevisiae rad50 strain growth inhibition, active compounds read high
In short: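 Yeast carrying a defined DNA repair defect were exposed to test compounds, and growth was compared with vehicle-treated controls to give percent inhibition.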

[6] = NCI Yeast Anticancer Drug Screen. Data for the mec2-1 strain (AID 157); details: S. cerevisiae mec2-1 strain, active compounds read high
In short: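 Growth inhibition is read against vehicle-treated controls after compound exposure of the mec2-1 yeast strain, which is defective in DNA damage repair or cell cycle control.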

[7] = NCI Yeast Anticancer Drug Screen. Data for the rad14 strain (AID 159);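 note: 0% = growth of vehicle-treated control cultures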; details: S. cerevisiae rad14 strain growth inhibition, active compounds read high
In short: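 Yeast cells carrying a defined DNA-repair defect were exposed to compounds, and growth inhibition was calculated relative to vehicle-treated control cultures.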

[8] = NCI Yeast Anticancer Drug Screen. Data for the sgs1 mgt1 strain (AID 161);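 note: 0% = growth of cultures given vehicle only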; details: S. cerevisiae sgs1 mgt1 strain, active compounds read high
In short: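 This yeast growth screen uses a strain with defined DNA-repair lesions; compound-treated growth is compared with vehicle-treated growth.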

[9] = NCI Yeast Anticancer Drug Screen. Data for the CLN2oe strain (AID 163);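 note: 0% = growth of vehicle-only control cultures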; details: S. cerevisiae CLN2oe strain, active compounds read high
In short: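 Compound-treated yeast; growth vs vehicle ctrl = % inhibition. Genetically altered strain (cell-cycle control).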

[10] = NCI Yeast Anticancer Drug Screen. Data for the cln2 rad14 strain (AID 165);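 note: 0% = growth equal to vehicle treated cultures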; details: S. cerevisiae cln2 rad14 strain, active compounds read high
In short: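 Growth inhibition, relative to vehicle-treated controls, is the read-out. The test organism is a yeast strain with defined genetic alterations, cln2 rad14.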

[11] = NCI Yeast Anticancer Drug Screen. Data for the bub3 strain (AID 167); details: S. cerevisiae bub3 mutant strain, active compounds read high
In short: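 Compounds were applied to a genetically altered yeast strain carrying a cell-cycle control defect. Growth inhibition was scored against vehicle-treated controls.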

[12] = NCI Yeast Anticancer Drug Screen. Data for the wt2 strain (AID 169);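 note: 0% = growth of vehicle-treated yeast cultures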; details: S. cerevisiae wt2 strain growth inhibition, active compounds read high
In short: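 Compound exposure of yeast; growth compared with vehicle controls; inhibition reported.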

[13] = NCI Yeast Anticancer Drug Screen. Data for the mlh1 strain (AID 171);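 note: 0% = growth of vehicle-treated control cultures of the same strain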; details: S. cerevisiae mlh1 strain growth inhibition, active compounds read high
In short: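 Compounds are applied to a genetically altered yeast strain, and its growth is compared with that of vehicle-treated cultures to give percent inhibition.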

[14] = NCI Yeast Anticancer Drug Screen. Data for the mlh1 rad18 strain (AID 175); details: S. cerevisiae mlh1 rad18 strain growth inhibition, active compounds read high
In short: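 Cells of a genetically altered yeast strain, deficient in DNA damage repair, were treated with compound. Their growth was then compared with that of vehicle-treated cultures to give inhibition.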

[15] = NCI Yeast Anticancer Drug Screen. Data for the rad18 strain (AID 177); details: S. cerevisiae rad18 mutant growth inhibition, active compounds read high
In short: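 Compounds are applied to a repair-deficient yeast strain, and growth is compared with that of vehicle-treated cultures to give percent inhibition.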

[16] = at 5.0 µM (retest, dose inferred, filed as 0.5)
[17] = at 50.0 µM (retest, dose inferred, filed as 5.0)

Measured: growth inhibition

COc1ccc(N=C2C(=O)Nc3ccc(Br)cc32)cc1
inactive: [1]; at 1.2 µM 14% | [1]; at 3.7 µM 15% | [1]; at 11.0 µM 18% | [1]; at 33.0 µM 23% | [1]; at 100.0 µM 17% | [2]; at 1.2 µM 8% | [2]; at 3.7 µM 15% | [2]; at 11.0 µM 9% | [2]; at 33.0 µM 14% | [2]; at 100.0 µM 15% | [3]; at 1.2 µM -9% | [3]; at 3.7 µM 1% | [3]; at 11.0 µM -11% | [3]; at 33.0 µM 6% | [3]; at 100.0 µM -20% | [4]; at 1.2 µM 8% | [4]; at 3.7 µM -24% | [4]; at 11.0 µM -5% | [4]; at 33.0 µM 2% | [4]; at 100.0 µM 1% | [5]; at 1.2 µM -14% | [5]; at 3.7 µM -14% | [5]; [16] 50% | [5]; at 11.0 µM -23% | [5]; at 33.0 µM -11% | [5]; [17] 61% | [5]; at 50.0 µM 13.8% | [5]; at 100.0 µM -5% | [6]; at 1.2 µM -19% | [6]; at 3.7 µM -13% | [6]; [16] 48% | [6]; at 11.0 µM -19% | [6]; at 33.0 µM -26% | [6]; [17] 61% | [6]; at 50.0 µM 10.7% | [6]; at 100.0 µM -20% | [7]; at 1.2 µM -22% | [7]; at 3.7 µM -25% | [7]; at 11.0 µM -26% | [7]; at 33.0 µM -28% | [7]; at 100.0 µM -30% | [8]; [16] -15% | [8]; [17] 23% | [8]; at 50.0 µM 28.9% | [9]; at 1.2 µM -7% | [9]; at 3.7 µM 23% | [9]; at 11.0 µM 19% | [9]; at 33.0 µM 23% | [9]; at 100.0 µM 1% | [10]; [16] 54% | [10]; [17] 37% | [10]; at 50.0 µM -7.9% | [11]; at 1.2 µM -7% | [11]; at 3.7 µM -7% | [11]; [16] 32% | [11]; at 11.0 µM -2% | [11]; at 33.0 µM 2% | [11]; at 100.0 µM 50% | [12]; at 1.2 µM 19% | [12]; at 3.7 µM 1% | [12]; at 11.0 µM 9% | [12]; at 33.0 µM 20% | [12]; at 100.0 µM 11% | [13]; at 1.2 µM 6% | [13]; at 3.7 µM -3% | [13]; at 11.0 µM -19% | [13]; at 33.0 µM -24% | [13]; at 100.0 µM -18% | [14]; [16] 47% | [14]; [17] 55% | [14]; at 50.0 µM 27% | [15]; at 1.2 µM -25% | [15]; at 3.7 µM -36% | [15]; at 11.0 µM -39% | [15]; at 33.0 µM -30% | [15]; at 100.0 µM -28%
active: [11]; [17] 85% | [11]; at 50.0 µM 82.4%

Cc1cc2c(cc1C(=O)CCC(=O)O)CC1(C2)Cc2cc(C)c(C(=O)CCC(=O)O)cc2C1
inactive: [1]; at 1.2 µM 3% | [1]; at 3.7 µM 6% | [1]; at 11.0 µM 11% | [1]; at 33.0 µM 25% | [1]; at 100.0 µM 47% | [2]; at 1.2 µM 3% | [2]; at 3.7 µM 4% | [2]; at 11.0 µM 12% | [2]; at 33.0 µM 21% | [2]; at 100.0 µM 35% | [3]; at 1.2 µM 1% | [3]; at 3.7 µM 0% | [3]; at 11.0 µM 8% | [3]; at 33.0 µM 15% | [3]; at 100.0 µM 30% | [4]; at 1.2 µM 2% | [4]; at 3.7 µM 6% | [4]; at 11.0 µM 12% | [4]; at 33.0 µM 36% | [4]; at 100.0 µM 42% | [5]; at 1.2 µM 3% | [5]; at 3.7 µM 2% | [5]; [16] 13% | [5]; at 11.0 µM 9% | [5]; at 33.0 µM 21% | [5]; [17] 36% | [5]; at 50.0 µM 56.5% | [5]; at 100.0 µM 42% | [6]; at 1.2 µM -2% | [6]; at 3.7 µM 1% | [6]; [16] -4% | [6]; at 11.0 µM 12% | [6]; at 33.0 µM 26% | [6]; [17] 14% | [6]; at 50.0 µM 31.5% | [6]; at 100.0 µM 56% | [7]; at 1.2 µM -1% | [7]; at 3.7 µM 2% | [7]; at 11.0 µM 8% | [7]; at 33.0 µM 22% | [7]; at 100.0 µM 44% | [8]; [16] -4% | [8]; [17] 29% | [8]; at 50.0 µM 49.9% | [9]; at 1.2 µM -5% | [9]; at 3.7 µM 2% | [9]; at 11.0 µM 14% | [9]; at 33.0 µM 27% | [9]; at 100.0 µM 41% | [10]; [16] 16% | [10]; [17] 47% | [10]; at 50.0 µM 38.4% | [11]; at 1.2 µM -4% | [11]; at 3.7 µM 0% | [11]; [16] 13% | [11]; at 11.0 µM 9% | [11]; at 33.0 µM 17% | [11]; [17] 62% | [11]; at 50.0 µM 54.8% | [11]; at 100.0 µM 54%
